Assay results as given in PubChem BioAssay AID2189 (The Scripps Research Institute Molecular Screening Center, 2009).
This is one part of the list. Active and inactive are the calls of the source. Cut-off read from the data, not from the text of the source: active = inhibition above about 4.9%; inactive = the rest.

These molecules were tested on metallo-beta-lactamase IMP-1 (Pseudomonas aeruginosa) (assay: inhibition of IMP-1 substrate hydrolysis – biochemical, epi-absorbance, hits shared with VIM-2 screen, confirmation (AID 2189;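 note: 0% = enzyme with vehicle and 100% = vehicle without enzyme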)). Settings: purified IMP-1 enzyme, at 5.6 µM, hits give high values.

Row | Structure (SMILES) | inhibition
1 | CN1C(=O)c2cccc3c(N)ccc(c23)C1=O | 36.2% (active)
2 | C/C(=N\Nc1ccc(S(N)(=O)=O)cc1[N+](=O)[O-])c1cccs1 | 10.6% (active)
3 | Nc1c(C(=O)c2cccs2)sc2nsc(SCCN3CCCCC3)c12 | 18.4% (active)
4 | CCC(=C/c1sc2ccc3ccccc3c2[n+]1C)/C=C1\Sc2ccc3ccccc3c2N1C | 27.6% (active)
5 | Cc1nn(C)cc1N1C(=O)c2cccc3c(N)ccc(c23)C1=O | 29.8% (active)
6 | NC(=O)c1ccc(NC(=O)COC(=O)c2c3c(nc4ccccc24)/C(=C\c2ccc4c(c2)OCO4)CCC3)cc1 | -2.29% (inactive)
7 | NS(=O)(=O)c1ccc(NC(=O)COC(=O)c2c3c(nc4ccccc24)/C(=C\c2ccc4c(c2)OCO4)CCC3)cc1 | -2.39% (inactive)
8 | Oc1ccc2ccc3cccc[n+]3c2c1 | 23.2% (active)
9 | COc1cc(/C=C2/SC(=S)N(Cc3ccccc3)C2=O)cc(OC)c1O | 9.27% (active)
10 | c1ccc(-c2nccc(-c3ccc(-n4cnc5ccccc54)cc3)n2)nc1 | 0.59% (inactive)
11 | Cc1cc2nc3c(=O)n(Cc4ccccc4)c(=O)[nH]c3nc2cc1N | 13.2% (active)
